Values joined by “and” are separate entries in the source; they are usually repeats but may differ in a detail not shown here. Equal entries are not always repeated. Results filed as inconclusive are left out. Some structures have more than one record in an assay (separate samples or runs), and their calls can disagree. Active and inactive are the calls of the source. Unless noted, calls come from the whole dose curve; as a rule, active = well fitted curve in the direction sought with a large enough effect; inconclusive = small, poorly fitted or top-dose-only effect, or another doubt; inactive = no such curve, though single readings can be large; an effect the other way counts as inactive or inconclusive.
How the values were obtained:
[1] = target: Cytochrome P450 3A4 (Homo sapiens) (UniProt P08684); assay: qHTS Assay for Inhibitors and Substrates of Cytochrome P450 3A4 (AID 884); note: nearly all actives have a fitted effect of over 50% in size; note: potency is the fitted concentration of half-maximal effect
Procedure, shortened: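 20 nM human CYP3A4 with 25 uM Luciferin-PPXE (at KM) in 200 mM KPO4, preincubated 10 min with compound; NADPH regeneration started a 60 min RT reaction. Luciferin detected by luminescence, normalized to 57 uM ketoconazole as full inhibition.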

[2] = MultiTox-Fluor Cytotoxicity Assay - LYMP1-001 - Live Cells (AID 947);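 note: 0% = DMSO only and full inhibition = tetraoctylammonium bromide control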
[3] = MultiTox-Fluor Cytotoxicity Assay - LYMP1-002 - Dead Cells (AID 960);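 note: 0% = DMSO and 100% = tetraoctylammonium bromide; nearly all actives have a fitted effect of over 60% in size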
Procedure, shortened: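 Human lymphoblastoid cells (LYMP1-002), 2500/well in complete medium, were exposed to compounds for 16 hr at 37 C. Dead-cell protease activity was read as bis-AAF-R110 fluorescence (Ex/Em 485/520), normalized to DMSO and 15 uM tetraoctylammonium bromide; AC50 from Hill fits.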

[4] = Cell Viability - LYMP2-004 (AID 966);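 note: cells exposed to compound for 24 h; plate controls were DMSO only for no effect and tetraoctylammonium bromide control for full effect; nearly all actives have a fitted effect of over 65% in size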
Procedure, shortened: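 Human lymphoblastoid cells (2500/well) in complete medium were treated with compounds for 24 hr at 37 C, then intracellular ATP was measured by CellTiter-Glo luminescence. AC50 values came from Hill-equation fits of concentration-response data.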

[5] = target: Estrogen receptor (Homo sapiens) (UniProt P03372); assay: qHTS assay for small molecule antagonists of estrogen receptor alpha signaling (AID 588513; active = well fitted curve in the direction sought with a large enough effect in the signal ratio, with a control signal flat, not every such curve was filed as active; the % refers to the signal ratio; note: % is set by controls: 0 for no effect and ±100 for the full control effect)
Procedure, shortened: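 Antagonist-mode qHTS in ER-alpha-UAS-bla HEK 293 cells: compound titration, 0.5nM estradiol for 18 h, CCF4 fluorescence, Hill-derived IC50.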

[6] = target: Glucocorticoid receptor (Homo sapiens) (UniProt P04150); assay: qHTS assay for small molecule agonists of glucocorticoid receptor signaling (AID 588532; active = well fitted curve in the direction sought with a large enough effect in the signal ratio, with a control signal flat; the % refers to the signal ratio;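 note: 100% = dexamethasone at 0.1 µM and 0% = DMSO only wells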); details: HeLa MMTV-bla, beta-lactamase ratio, agonist, 18 h; stronger effect = higher value; percent of dexamethasone control, DMSO zero
Procedure, shortened: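 HeLa GRE-bla reporter cells; 18 h compound exposure at 37 C; 2 h CCF4 loading at room temperature; fluorescence at 460 and 530 nm; EC50 by Hill equation.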

[7] = target: Peroxisome proliferator-activated receptor gamma (Homo sapiens) (UniProt P37231); assay: qHTS assay for small molecule agonists of peroxisome proliferator-activated receptor gamma signaling (AID 588536; active = well fitted curve in the direction sought with a large enough effect in the signal ratio, with a control signal flat, not every such curve was filed as active; the % refers to the signal ratio;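 note: 0% = DMSO basal wells and 100% = rosiglitazone at 2 µM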)
Procedure, shortened: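 GeneBLAzer PPAR-gamma-UAS-bla HEK293 cells in 1% charcoal/dextran-treated FBS medium were treated 16 h at 37 C with compounds. Beta-lactamase activity was read by CCF4 ratio (460/530 nm). Response was normalized to 2 uM rosiglitazone (100%) and DMSO, then Hill-fitted for EC50 and efficacy.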

[8] = target: Vitamin D3 receptor (Homo sapiens) (UniProt P11473); assay: qHTS assay for small molecule agonists of vitamin D receptor signaling (AID 588543; calls by dose curve;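 note: 0% = DMSO basal and 100% = reference agonist control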)
Procedure, shortened: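 Measured: β-lactamase reporter activity (CCF4, 405 nm excitation, 460/530 nm emission) in HEK293T VDR-UAS-bla cells after 16 h compound exposure at 37 °C. Normalization against 50 nM 1α,25-dihydroxyvitamin D3 and DMSO; Hill-fit EC50.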

[9] = qHTS assay for small molecule agonists of retinoid X receptor alpha signaling (AID 588544; calls by dose curve;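 for activation: 0% = DMSO basal wells and 100% = reference agonist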); details: HEK293T RXRa-UAS-bla, beta-lactamase reporter, 18 h; 530 nm emission
[10] = target: Retinoic acid receptor RXR-alpha (Homo sapiens) (UniProt P19793); assay: as above
[11] = target: Thyroid hormone receptor beta (Homo sapiens) (UniProt P10828); assay: qHTS assay for small molecule antagonists of thyroid hormone receptor beta signaling (AID 588547; active = well fitted inhibition curve with a large enough effect in the signal ratio, with a control signal flat, not every such curve was filed as active; the % refers to the signal ratio;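 note: cells stimulated with 0.4 nM T3 agonist during compound exposure; series mostly up to about 77 µM; % is set by controls: 0 for no effect and ±100 for the full control effect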); details: TR-UAS-bla HEK293, beta-lactamase ratio, antagonist mode, 18 h
Procedure, shortened: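 TR-UAS-bla GripTite HEK293 cells in 2% charcoal/dextran FBS medium; compounds 0.59 nM to 92 uM with T3 at 0.4nM final, 18 h at 37 C. Beta-lactamase read by CCF4 fluorescence (460/530 nm); Hill fits gave IC50 and efficacy.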

[12] = target: Voltage-gated inwardly rectifying potassium channel KCNH2 (Homo sapiens) (UniProt Q12809); assay: qHTS Assay for Small Molecule Inhibitors of the Human hERG Channel Activity (AID 588834);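 note: top concentration of the series differs between compounds; % is set by controls: 0 for no effect and ±100 for the full control effect; lower thallium flux fluorescence means stronger hERG block; nearly all actives have a fitted effect of over 50% in size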
Procedure, shortened: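 Blockade is seen as reduced FluxOR thallium-flux fluorescence in U2OS cells expressing hERG from a BacMam construct, in Opti-MEM with 2% FCS. Concentration-response data fitted to the Hill equation for AC50.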

[13] = qHTS assay for small molecule activators of the p53 signaling pathway (AID 651743; active = well fitted activation curve with a large enough effect in the signal ratio, not every such curve was filed as active; the % refers to the signal ratio; note: potency is the fitted concentration of half-maximal effect; for activation: series mostly up to about 92 µM; % of control where 0% means no effect); details: HCT-116 p53RE-bla, beta-lactamase FRET ratio, 16 h; activation: stronger effect = higher value
Procedure, shortened: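 HCT-116 p53RE-bla, 4,000 cells/well; 5 h settle; cpd/DMSO 16 h, 37 C; LiveBLAzer B/G 2 h RT; fluorescence intensity.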

[14] = qHTS assay for small molecule disruptors of the mitochondrial membrane potential - 1 hr assay (AID 651754; calls by dose curve; note: % is set by controls: 0 for no effect and ±100 for the full control effect; nearly all actives have a fitted effect of over 35% in size)
Procedure, shortened: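 HepG2 cells, attached overnight at 37C, were exposed to compound or DMSO vehicle for 1 hr at 37C, 5% CO2, then stained with Mito-MPS dye for 30 min. Red aggregate versus green monomer fluorescence reports membrane potential.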

[15] = qHTS assay for small molecule disruptors of the mitochondrial membrane potential - 5 hr assay (AID 651755; calls by dose curve; note: % is set by controls: 0 for no effect and ±100 for the full control effect; nearly all actives have a fitted effect of over 40% in size)
Procedure, shortened: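 HepG2 cells (2,000/well), attached overnight, exposed to compound 5 hr at 37C, then Mito-MPS dye 30 min. Fluorescence read for monomers (490/535 nm) and aggregates (540/590 nm).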

[16] = target: Tumor necrosis factor (Homo sapiens) (UniProt P01375); assay: qHTS assay to identify small molecules that stimulate Tumor Necrosis Factor-alpha (TNF-alpha) secretion (AID 651757; active = well fitted curve in the direction sought with a large enough effect in the signal ratio; the % refers to the signal ratio; note: 0% is about no effect)
Procedure, shortened: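 THP-1 cells were exposed to compounds for 17 hrs at 37 C, after which secreted TNF-alpha was measured by homogeneous HTRF (TR-FRET) using cryptate- and XL665-labeled anti-TNF-alpha antibodies, read after 3 hr at room temperature.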

[17] = qHTS assay for small molecule antagonists of the retinoid-related orphan receptor gamma (ROR-gamma) signaling pathway - cell viability counter screen (AID 720652; active = well fitted curve in the direction sought with a large enough effect in the repeat runs; an effect the other way counts as inactive or inconclusive;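 note: CHO reporter cells with doxycycline-induced ROR-gamma expression; series mostly up to about 92 µM; compound exposure lasted 16 hr before ATP read; % is set by controls: 0 for no effect and ±100 for the full control effect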)
Procedure, shortened: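 Counter screen in CHO cells carrying TET-inducible ROR-gamma and an ROR response element-luciferase reporter; cells plated 5 hr, compound pinned, doxycycline added, then 16 hr at 37 C. Viability read as intracellular ATP by CellTiter-Glo luminescence.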

[18] = target: Nuclear receptor subfamily 1 group I member 2 (Rattus norvegicus) (UniProt Q9R1A7); assay: qHTS assay for small molecule activators of the rat pregnane X receptor (rPXR) signaling pathway (AID 651751; call rule not given here; note: 0% is about no effect); details: rPXR reporter cells, luciferase (One-Glo), 24 h
[19] = qHTS assay for small molecule activators of the human pregnane X receptor (PXR) signaling pathway (AID 720659; call rule not given here; note: 0% is about no effect)
[20] = target: Mitogen-activated protein kinase 10 (Mus musculus) (UniProt Q61831); assay: JNK3 AlphaScreen Assay (AID 530; active = well fitted curve in either direction with a large enough effect, not every such curve was filed as active;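 note: kinase came from lysate of stimulated human HepG2 cells; signal reports phosphorylation of biotinylated GST-cJun 1-79 at Ser73 with 10 µM ATP; series mostly up to about 57 µM; % is set by controls: 0 for no effect and ±100 for the full control effect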)
Procedure, shortened: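 qHTS format: compounds tested as titrations against IL-1beta/TNF-alpha-activated HepG2 lysate JNK3 with biotin-GST-cJun substrate and 10 uM ATP at room temperature. Loss of anti-phospho-cJun AlphaScreen signal indicates inhibition.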

Estrogen receptor (Homo sapiens), sequence (P03372 whole entry, looked up): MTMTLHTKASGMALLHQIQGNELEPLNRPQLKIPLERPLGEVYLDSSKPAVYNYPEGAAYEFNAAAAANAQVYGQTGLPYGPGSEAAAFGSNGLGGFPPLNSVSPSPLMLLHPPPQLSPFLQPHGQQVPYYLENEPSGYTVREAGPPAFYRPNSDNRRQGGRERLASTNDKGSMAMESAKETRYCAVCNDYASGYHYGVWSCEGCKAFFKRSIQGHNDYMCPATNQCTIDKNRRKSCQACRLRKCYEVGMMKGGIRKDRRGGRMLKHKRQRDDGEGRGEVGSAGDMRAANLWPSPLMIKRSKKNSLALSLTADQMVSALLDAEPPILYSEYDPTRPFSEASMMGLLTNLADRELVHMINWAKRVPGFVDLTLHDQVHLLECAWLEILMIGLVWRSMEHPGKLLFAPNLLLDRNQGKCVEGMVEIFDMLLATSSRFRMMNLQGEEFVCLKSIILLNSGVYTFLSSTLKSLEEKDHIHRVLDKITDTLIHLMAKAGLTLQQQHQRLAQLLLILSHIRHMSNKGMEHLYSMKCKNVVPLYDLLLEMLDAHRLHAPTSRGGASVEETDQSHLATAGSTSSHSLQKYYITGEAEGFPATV
Voltage-gated inwardly rectifying potassium channel KCNH2 (Homo sapiens), sequence (Q12809 whole entry, looked up): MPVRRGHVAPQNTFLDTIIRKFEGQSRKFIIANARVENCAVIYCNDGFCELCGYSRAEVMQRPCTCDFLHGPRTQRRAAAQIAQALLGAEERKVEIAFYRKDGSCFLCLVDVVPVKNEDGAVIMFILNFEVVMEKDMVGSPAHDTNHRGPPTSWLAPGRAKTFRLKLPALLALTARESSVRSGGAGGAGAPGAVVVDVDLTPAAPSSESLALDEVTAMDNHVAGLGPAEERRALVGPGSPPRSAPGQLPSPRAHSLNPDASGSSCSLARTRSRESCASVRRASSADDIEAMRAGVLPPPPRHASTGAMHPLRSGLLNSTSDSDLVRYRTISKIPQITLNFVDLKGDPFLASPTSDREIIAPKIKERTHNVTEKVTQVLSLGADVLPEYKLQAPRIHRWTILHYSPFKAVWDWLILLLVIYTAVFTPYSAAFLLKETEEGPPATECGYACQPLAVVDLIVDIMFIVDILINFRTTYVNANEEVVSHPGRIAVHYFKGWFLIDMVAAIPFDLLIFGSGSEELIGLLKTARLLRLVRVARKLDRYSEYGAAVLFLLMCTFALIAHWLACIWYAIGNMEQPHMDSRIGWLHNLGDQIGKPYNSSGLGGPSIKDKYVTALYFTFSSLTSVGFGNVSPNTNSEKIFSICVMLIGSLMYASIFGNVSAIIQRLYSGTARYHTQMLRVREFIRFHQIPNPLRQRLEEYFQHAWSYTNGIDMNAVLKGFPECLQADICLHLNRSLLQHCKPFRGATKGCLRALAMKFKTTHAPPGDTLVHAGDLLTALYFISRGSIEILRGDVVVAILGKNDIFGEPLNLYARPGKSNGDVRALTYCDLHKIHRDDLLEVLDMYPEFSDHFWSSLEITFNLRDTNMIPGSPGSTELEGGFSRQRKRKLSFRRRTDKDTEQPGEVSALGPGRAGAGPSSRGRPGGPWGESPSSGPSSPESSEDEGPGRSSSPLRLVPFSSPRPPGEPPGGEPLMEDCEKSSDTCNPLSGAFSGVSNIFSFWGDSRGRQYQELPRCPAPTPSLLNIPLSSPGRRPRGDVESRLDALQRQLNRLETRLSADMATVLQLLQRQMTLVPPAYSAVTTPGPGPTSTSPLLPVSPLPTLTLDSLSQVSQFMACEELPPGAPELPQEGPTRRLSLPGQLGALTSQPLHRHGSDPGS
Retinoic acid receptor RXR-alpha (Homo sapiens), sequence (P19793 whole entry, looked up): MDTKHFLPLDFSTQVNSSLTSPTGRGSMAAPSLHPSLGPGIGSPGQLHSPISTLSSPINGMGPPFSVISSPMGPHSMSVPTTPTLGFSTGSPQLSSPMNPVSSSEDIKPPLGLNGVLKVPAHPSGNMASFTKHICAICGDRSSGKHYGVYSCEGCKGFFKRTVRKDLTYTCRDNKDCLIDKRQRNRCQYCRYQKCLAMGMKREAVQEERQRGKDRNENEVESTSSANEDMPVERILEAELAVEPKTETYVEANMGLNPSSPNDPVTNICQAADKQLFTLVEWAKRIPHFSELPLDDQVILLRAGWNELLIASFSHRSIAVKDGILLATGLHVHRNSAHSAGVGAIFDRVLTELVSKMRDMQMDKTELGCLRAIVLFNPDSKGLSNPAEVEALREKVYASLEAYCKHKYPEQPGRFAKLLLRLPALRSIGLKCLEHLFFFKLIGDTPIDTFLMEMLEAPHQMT
Tumor necrosis factor (Homo sapiens), sequence (P01375 whole entry, looked up): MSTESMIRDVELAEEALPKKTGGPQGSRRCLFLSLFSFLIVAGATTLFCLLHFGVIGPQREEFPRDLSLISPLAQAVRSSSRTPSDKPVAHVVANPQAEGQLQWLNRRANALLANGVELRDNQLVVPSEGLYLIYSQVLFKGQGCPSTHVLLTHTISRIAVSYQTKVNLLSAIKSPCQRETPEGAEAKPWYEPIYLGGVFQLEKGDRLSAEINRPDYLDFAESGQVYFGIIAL
Peroxisome proliferator-activated receptor gamma (Homo sapiens), sequence (P37231 whole entry, looked up): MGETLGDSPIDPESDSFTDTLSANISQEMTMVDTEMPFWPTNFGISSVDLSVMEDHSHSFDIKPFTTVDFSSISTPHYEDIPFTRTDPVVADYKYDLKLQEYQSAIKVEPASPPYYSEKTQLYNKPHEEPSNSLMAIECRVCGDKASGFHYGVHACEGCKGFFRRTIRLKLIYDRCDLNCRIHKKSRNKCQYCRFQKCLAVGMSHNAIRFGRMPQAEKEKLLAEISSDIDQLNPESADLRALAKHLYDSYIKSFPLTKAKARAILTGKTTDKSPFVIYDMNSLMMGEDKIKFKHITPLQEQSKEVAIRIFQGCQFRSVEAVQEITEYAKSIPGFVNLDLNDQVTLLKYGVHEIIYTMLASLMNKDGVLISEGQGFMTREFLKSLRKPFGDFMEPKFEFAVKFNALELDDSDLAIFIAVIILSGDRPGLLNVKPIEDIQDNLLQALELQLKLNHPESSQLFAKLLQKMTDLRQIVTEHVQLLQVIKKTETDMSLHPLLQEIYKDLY
Cytochrome P450 3A4 (Homo sapiens), sequence (P08684 whole entry, looked up): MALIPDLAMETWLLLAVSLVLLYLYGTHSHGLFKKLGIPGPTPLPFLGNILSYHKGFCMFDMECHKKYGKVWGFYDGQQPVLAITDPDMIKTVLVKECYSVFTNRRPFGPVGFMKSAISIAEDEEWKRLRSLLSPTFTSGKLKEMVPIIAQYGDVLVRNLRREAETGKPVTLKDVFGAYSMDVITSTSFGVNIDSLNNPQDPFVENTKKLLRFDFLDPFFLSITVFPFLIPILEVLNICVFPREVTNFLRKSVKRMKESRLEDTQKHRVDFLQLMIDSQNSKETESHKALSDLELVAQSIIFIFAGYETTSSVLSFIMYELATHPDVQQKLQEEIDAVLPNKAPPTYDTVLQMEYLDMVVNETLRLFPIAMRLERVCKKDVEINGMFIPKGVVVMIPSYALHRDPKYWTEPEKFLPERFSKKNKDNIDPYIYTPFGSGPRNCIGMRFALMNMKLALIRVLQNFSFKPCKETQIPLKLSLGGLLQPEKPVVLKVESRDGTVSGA
Nuclear receptor subfamily 1 group I member 2 (Rattus norvegicus), sequence (Q9R1A7 whole entry, looked up): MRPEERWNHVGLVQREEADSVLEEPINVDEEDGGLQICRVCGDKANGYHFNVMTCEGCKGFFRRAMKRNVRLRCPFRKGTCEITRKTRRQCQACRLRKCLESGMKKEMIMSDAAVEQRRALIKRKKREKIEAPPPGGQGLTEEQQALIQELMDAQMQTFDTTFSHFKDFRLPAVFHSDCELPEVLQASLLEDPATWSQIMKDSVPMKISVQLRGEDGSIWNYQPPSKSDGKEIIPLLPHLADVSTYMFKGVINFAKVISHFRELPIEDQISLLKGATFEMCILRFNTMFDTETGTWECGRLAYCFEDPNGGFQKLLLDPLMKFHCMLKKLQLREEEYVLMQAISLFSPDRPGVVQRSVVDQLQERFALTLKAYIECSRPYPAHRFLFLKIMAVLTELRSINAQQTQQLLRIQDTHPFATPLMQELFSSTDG
Vitamin D3 receptor (Homo sapiens), sequence (P11473 whole entry, looked up): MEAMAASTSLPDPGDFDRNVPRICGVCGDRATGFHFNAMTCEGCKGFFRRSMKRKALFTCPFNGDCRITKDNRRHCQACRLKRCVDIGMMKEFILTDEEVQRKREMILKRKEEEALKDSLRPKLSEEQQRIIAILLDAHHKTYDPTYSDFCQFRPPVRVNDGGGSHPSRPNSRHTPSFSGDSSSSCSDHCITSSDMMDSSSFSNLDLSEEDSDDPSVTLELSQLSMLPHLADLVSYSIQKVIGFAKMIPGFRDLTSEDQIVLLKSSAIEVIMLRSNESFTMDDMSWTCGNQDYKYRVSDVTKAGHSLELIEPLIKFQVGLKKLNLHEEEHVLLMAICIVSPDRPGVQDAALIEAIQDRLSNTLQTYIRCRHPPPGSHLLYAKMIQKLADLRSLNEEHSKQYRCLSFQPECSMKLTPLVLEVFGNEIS
Thyroid hormone receptor beta (Homo sapiens), sequence (P10828 whole entry, looked up): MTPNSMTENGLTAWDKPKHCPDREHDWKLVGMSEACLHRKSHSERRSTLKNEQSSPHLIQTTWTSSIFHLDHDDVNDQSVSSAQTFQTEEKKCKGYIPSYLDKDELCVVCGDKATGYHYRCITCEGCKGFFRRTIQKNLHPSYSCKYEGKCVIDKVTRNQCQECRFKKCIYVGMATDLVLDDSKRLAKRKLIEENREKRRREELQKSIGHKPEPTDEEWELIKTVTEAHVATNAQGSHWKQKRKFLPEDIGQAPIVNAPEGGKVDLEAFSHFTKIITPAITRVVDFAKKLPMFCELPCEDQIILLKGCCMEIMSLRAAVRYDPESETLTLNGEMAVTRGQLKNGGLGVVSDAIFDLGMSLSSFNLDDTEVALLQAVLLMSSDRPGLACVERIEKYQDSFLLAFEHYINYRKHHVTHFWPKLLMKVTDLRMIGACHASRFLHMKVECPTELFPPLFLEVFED

Cc1ccccc1C
inactive: Potency [1] | Potency [2] | Potency [3] | Potency [4] | Potency [5] | activation [6] -7.63% and -0.245% | outcome [7] | outcome [8] | outcome [10] | activity change % (negative = inhibition) [11] 8.96% and 15% | Potency [12] | activation [13] -3.02% and -3.15% | Potency [14] | Potency [15] | outcome [16] | Potency [17] | max response [18] -1.06% and 4.02% | outcome [19]
-0.877% and 16.9%: max response [9]

O=C(Nc1ccccc1)c1ccccc1O
inactive: activation [6] 2.18% | outcome [7] | activation [13] 20.6% | max response [18] -1.47%

O=NO
inactive: Potency [20] | Potency [1] | Potency [2] | Potency [3] | Potency [4] | outcome [7] | outcome [8] | outcome [10] | activity change % (negative = inhibition) [11] -1.68% and 1.18% | Potency [12] | Potency [14] | Potency [15] | outcome [16] | Potency [17] | max response [18] 3.2% and 1.29% | outcome [19]
-10.7% and -17.9%: max response [9]

CC1=CC(C)(C)Nc2ccccc21
inactive: Potency [20] | Potency [2] | Potency [3] | Potency [4] | Potency [5] | outcome [7] | outcome [8] | outcome [10] | activity change % (negative = inhibition) [11] -25% | Potency [12] | activation [13] -2.38% and -0.537% | Potency [14] | Potency [15] | outcome [16] | Potency [17]
10 µM (active) and inactive: Potency [1]
-19.9% and -2.04%: max response [9]

c1ccc(Nc2nc(-c3ccoc3)nc3ccccc23)cc1
inactive: Potency [20]

S=C1NC=NC2N=CNC12 (stereo not drawn)
inactive: Potency [20] | Potency [1] | Potency [2] | Potency [3] | outcome [8] | Potency [12] | Potency [14] | Potency [15] | max response [18] -8.03% | outcome [19]
active: Potency [13] 10 µM

O=[N+]([O-])c1cccc(Cl)c1Cl
6.35% and -11.4%: max response [9]
inactive: Potency [20] | Potency [1] | Potency [2] | Potency [3] | Potency [4] | Potency [5] | activation [6] 3.57% and 3.5% | outcome [7] | outcome [8] | outcome [10] | Potency [14] | Potency [15] | outcome [16] | Potency [17] | max response [18] -1.89% and -3.78% | outcome [19]

C/C=C\c1ccc(OC)cc1
inactive: Potency [20] | Potency [2] | Potency [3] | Potency [4] | outcome [7] | outcome [10] | activity change % (negative = inhibition) [11] 20.9% | Potency [12] | outcome [16] | Potency [17] | max response [18] 5.64% | outcome [19]
-9.52%: max response [9]

CCC(C)c1ccccc1O (stereo not drawn)
-16.8% and -5.28% and 4.79%: max response [9]
inactive: Potency [20] | Potency [1] | Potency [2] | Potency [3] | Potency [4] | activation [6] -11.6% and -11.3% and 1.07% | outcome [7] | outcome [8] | outcome [10] | activity change % (negative = inhibition) [11] -2.64% and 0.537% | Potency [12] | Potency [14] | Potency [15] | outcome [16] | Potency [17] | max response [18] 11.2% and -2.55% and 1.18% | outcome [19]

COC(=O)c1ccc(C=O)cc1
inactive: Potency [20] | Potency [1] | Potency [2] | Potency [3] | Potency [4] | Potency [5] | activation [6] 8.1% and -8.49% | outcome [7] | outcome [8] | outcome [10] | activity change % (negative = inhibition) [11] 3.66% | Potency [12] | activation [13] -0.565% and 0.101% | Potency [14] | Potency [15] | outcome [16] | Potency [17] | max response [18] -0.798% and -1.94% | outcome [19]
2.75% and 4.18%: max response [9]

O=C(O)CC(C(=O)O)C(CC(=O)O)C(=O)O (stereo not drawn)
3.34% and -3.12%: max response [9]
inactive: Potency [20] | Potency [1] | Potency [2] | Potency [3] | Potency [4] | Potency [5] | activation [6] -3.1% and -3.88% | outcome [7] | outcome [8] | outcome [10] | activity change % (negative = inhibition) [11] -3.7% and -9.45% | Potency [12] | activation [13] -3.49% and -0.408% | Potency [14] | Potency [15] | outcome [16] | Potency [17] | max response [18] -5.76% and 4.78% | outcome [19]

Nc1ccc(S(=O)(=O)O)cc1
8.69% and -7.04%: max response [9]
inactive: Potency [20] | Potency [1] | Potency [2] | Potency [3] | Potency [4] | Potency [5] | outcome [7] | outcome [8] | outcome [10] | activity change % (negative = inhibition) [11] -11.7% and 17.4% | Potency [12] | activation [13] 3.7% and 3.55% | Potency [14] | Potency [15] | outcome [16] | Potency [17] | max response [18] -3.61% and -1.3%

CC(=O)OC/C=C(\C)CCC=C(C)C
4.32% and -5.25%: max response [9]
inactive: Potency [20] | Potency [1] | Potency [2] | Potency [3] | Potency [4] | Potency [5] | activation [6] 3.31% and -2.94% | outcome [7] | outcome [10] | activity change % (negative = inhibition) [11] 10.6% | Potency [12] | activation [13] -0.898% and 4.78% | Potency [14] | Potency [15] | outcome [16] | Potency [17] | max response [18] 1.82% and -1.93% | outcome [19]

COC(=O)CCCCC(=O)OC
inactive: Potency [1] | Potency [2] | Potency [3] | Potency [5] | activation [6] 7.61% and 12.5% | outcome [7] | outcome [8] | outcome [10] | activity change % (negative = inhibition) [11] 22.1% and -0.698% and -15.8% | Potency [12] | activation [13] -0.0209% and -1.5% | Potency [14] | Potency [15] | outcome [16] | Potency [17] | max response [18] 5.4% and -0.278% and 0.834% | outcome [19]
-8.22% and -17.2% and -16.7%: max response [9]

CN1CCN(c2nc(-c3cccnc3)nc3ccccc23)CC1
inactive: Potency [20]

From PubChem BioAssay (NCATS)
